14 compounds from PubChem BioAssay (EPA / NIEHS) can be followed below.

Active and inactive are the calls of the source. How the source made its calls: active means hit-call score of the fitted dose curve at least 0.9, where 1 is the maximum; inactive means score below 0.9.

The test in a line: Tanguay_ZF_120hpf_BRN: Oregon State University Tanguay Lab 120 Hour Post-fertilization zebrafish Assay for Brain Region Malformation (AID 2284402). The method, then:
Tanguay_ZF_120hpf is a whole embryo, multiplexed endpoint assay using zebrafish larvae exposed for 120 hours post fertilization on a 96-well plate.Tanguay_ZF_120hpf_BRN is one of one assay component(s) measured or calculated from the Tanguay_ZF_120hpf assay. It is designed to make measurements of zebrafish development as detected with brightfield microscopy of developing zebrafish embryos.Data from the assay component Tanguay_ZF_120hpf_BRN was analyzed into 1 assay endpoints. This assay endpoint, Tanguay_ZF_120hpf_BRN, was analyzed in the positive analysis fitting direction relative to DMSO as the negative control and baseline of activity. Using a type of morphology reporter, gain-of-signal activity can be used to understand changes in developmentals as they relate to the whole embryo. To generalize the intended target to other relatable targets, this assay endpoint is annotated to the zebrafish development intended target family, where the subfamily is brain morphogenesis.
Zebrafish husbandry: Tropical 5D wild-type adult zebrafish were housed in at an approximate density of 1000 per 100 gallon tank at the Sinnhuber Aquatic Research Laboratory, Oregon State University, Corvallis, OR. Each tank was kept at standard laboratory conditions of 28C on a 14-h light/10-h dark photoperiod in fish water consisting of reverse osmosis water supplemented with a commercially available salt (Instant Ocean). Spawning funnels were placed into the tanks the night prior, and embryos were collected and staged. To increase bioavailability, the chorion was enzymatically removed using pronase (63.6mg/ml, >/= 3.5U/mg, Sigma-Aldrich: P5147) at 4 hours post fertilization (hpf) using a custom automated dechorionator.Chemical exposures: Six hpf dechorionated embryos were placed 1 embryo per well in a 96-well plate prefilled with 90 ul of EM using automated embryo placement systems (AEPS). Ten microliters of each row of dilution plate 2 was added to 2 exposure plates. The final DMSO concentration used was 0.64% (vol/vol). Thirty-two embryos were also exposed to 5uM trimethyltin chloride (positive control). Plates were sealed to prevent evaporation and foil covered to reduce light exposure and kept in a 28C incubator. Embryos were statically exposed until 120 hpf. At 24 hpf, embryos were assessed for photomotor response using a custom photomotor response analysis tool (PRAT) and for developmental toxicity endpoints (MO24: mortality at 24 hpf, DP: developmental progression, SM: spontaneous movement, and NC: notochord distortion). At 120 hpf, locomotor activity was measured using Viewpoint Zebralab and assessed for 13 endpoints. Zebrafish acquisition and analysis program (ZAAP), a custom program designed to inventory, acquire, and manage zebrafish data, was used to collect developmental endpoints as either present or absent (i.e., binary responses were recorded). If mortality occurred for an embryo (at either 24 or 120 hpf), the non-mortality endpoints were not measured.
On to `COC(=O)C(F)(F)C(F)(F)OC(F)(C(F)(F)F)C(F)(F)OC(F)=C(F)F` (centres undefined), for which the compound was called inactive. With `OCC(F)(F)OC(F)(F)C(F)(F)OC(F)(F)C(F)(F)OC(F)(F)F`, the call was inactive. Under `OCC(F)(F)OC(F)(F)C(F)(F)OC(F)(F)CO` stands “inactive”. Under `O=S(=O)(F)C(F)(F)C(F)(F)C(F)(F)C(F)(F)C(F)(F)C(F)(F)C(F)(F)C(F)(F)F` stands “inactive”; under `FC(F)(F)C(F)(C(F)(F)F)C(F)(F)C(F)(F)CC1CO1` (centres undefined), “inactive”; under `NC(=O)C(F)(F)C(F)(F)F`, “inactive”. Under `OCC(F)(F)OC(F)(F)C(F)(F)OC(F)(F)C(F)(F)OC(F)(F)CO` stands “inactive”; under `O=C(O)C(F)(F)OC(F)(F)C(F)(F)OC(F)(F)F`, “inactive”.

Take `O=C(O)C(F)(F)C(F)(F)C(=O)O`: the call was inactive. Under `O=C(O)C(F)(F)OC(F)(F)C(F)(F)OC(F)(F)C(=O)O` stands “inactive”; under `O=C(O)C=CC(F)(C(F)(F)F)C(F)(F)F`, “inactive”; under `O=C(O)C(F)(OC(F)(F)C(F)(F)C(F)(F)F)C(F)(F)F` (centres undefined), “inactive”. Consider `C=CC(=O)OCC(F)(F)C(F)F`, for which the compound was called inactive.

Regarding `CC(O)C(F)(F)C(F)(F)F` (centres undefined), the compound was called inactive.
